This is part of a sample that, as a whole, favours compounds with a hit. Of some 79,000 tested, about 15% had one in any assay. Unmarked numbers belong to inactive results. Active and inactive are the calls of the source. No stated cut-off is given here; in the data, active means growth inhibition above about 70%; inactive means the rest.
Experiment: NCI Yeast Anticancer Drug Screen. Data for the cln2 rad14 strain (AID 165);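 further: 0% = growth equal to vehicle treated cultures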
Conditions: S. cerevisiae cln2 rad14 strain, stronger effect = higher value
Protocol: Growth inhibition of yeast strains with defined genetic alterations is measured as a screen for potential anti-cancer activity. Selected strains with alterations in DNA damage repair or cell cycle control were exposed to compounds and growth inhibition was measured relative to vehicle treated controls. The strain used in this assay is cln2 rad14

[1] = at 5.0 µM (retest, dose inferred, filed as 0.5)
[2] = at 50.0 µM (retest, dose inferred, filed as 5.0)

CCOC(=O)/C(O)=C(/C=N/C(=S)Nc1c(CC)cccc1CC)C(=O)OCC
growth inhibition [1]: -1%
growth inhibition [2]: 25%
growth inhibition (at 50.0 µM): 35.2%

O=C1c2ccccc2-c2ccc(NC(=O)C3CCCCC3C(=O)O)cc21 (configuration not stated)
growth inhibition [1]: -20%
growth inhibition [2]: -58%
growth inhibition (at 50.0 µM): 12.7%

CC(C)c1ccc(C2NC(=S)NC3=C2c2ccccc2C3=O)cc1 (configuration not stated)
growth inhibition [1]: -9%
growth inhibition [2]: 26%
growth inhibition (at 50.0 µM): 66.8%

O=c1oc(C(C(F)(F)F)C(F)(F)F)nc2ccccc12
growth inhibition [1]: 23%
growth inhibition [2]: 33%
growth inhibition (at 50.0 µM): 12.3%

c1cc2ccc3cc4ncccc4c4ccc(c1)c2c34
growth inhibition [1]: 15%
growth inhibition [2]: 90% (active)
growth inhibition (at 50.0 µM): 92.3% (active)

Cc1cc(NC(=S)SCc2ccc(Cl)cc2)ccc1Cl
growth inhibition [1]: 29%
growth inhibition [2]: 95% (active)
growth inhibition (at 50.0 µM): 90.5% (active)

COc1ccc2cc(CN3CCC(C4CCN(Cc5ccc6cc(OC)ccc6c5)CC4)CC3)ccc2c1
growth inhibition [1]: 19%
growth inhibition [2]: -48%
growth inhibition (at 50.0 µM): 64.3%

CC(C)(C)[Si](C)(C)OCC1OC(n2cnc3c(N)ncnc32)C2OC(=S)OC12 (configuration not stated)
growth inhibition [1]: 3%
growth inhibition [2]: 98% (active)
growth inhibition (at 50.0 µM): -15.6%

N=c1oc2ccccc2cc1-c1nc2ccccc2[nH]1
growth inhibition [1]: 5%
growth inhibition [2]: 27%
growth inhibition (at 50.0 µM): 28.3%

CCOC(=O)c1[nH]c2cccc3c2c1CC(Br)C3=O (configuration not stated)
growth inhibition [1]: 6%
growth inhibition [2]: 60%
growth inhibition (at 50.0 µM): 50.6%

COc1ccc(/C=C2\CCc3ccccc3C2=O)cc1OC
growth inhibition [1]: 23%
growth inhibition [2]: 48%
growth inhibition (at 50.0 µM): 60.9%

CN(C)CCC(=O)c1c[nH]c2ccccc12
growth inhibition [1]: 77% (active)
growth inhibition [2]: 36%
growth inhibition (at 50.0 µM): 31.1%

NCC(O)CSCc1ccc(Cl)cc1 (configuration not stated)
growth inhibition [1]: -7%
growth inhibition [2]: 10%
growth inhibition (at 50.0 µM): 86.5% (active)

CCCCCC/C(C)=N/Nc1ccc([N+](=O)[O-])cc1[N+](=O)[O-]
growth inhibition [1]: -4%
growth inhibition [2]: 77% (active)
growth inhibition (at 50.0 µM): 30.9%
